In PubChem BioAssay (Tox21) one finds outcome, Potency and activity change data, which are given here for nine molecules.

The structures appear in SMILES notation. “And” between values parts separate entries of the source, which are not always exact repeats. Equal values may be shown once. Records with an inconclusive call do not appear. The source holds several records for some structures; these can differ, active in one and inactive in another. The source made the active and inactive calls. Unless noted, calls follow the shape of the dose curve; as a rule, active = well fitted curve in the direction sought with a large enough effect in the repeat runs; inconclusive = weak or mixed curves; inactive = no such curve, though single readings can be large; an effect the other way counts as inactive or inconclusive.

Test [1] is described as follows: qHTS assay to test for compound auto fluorescence at 535 nm (green) in HEK293 cells (AID 720680). Background: Quantitative high-throughput screening tests each substance at several concentrations.
Test [2] in a line: qHTS assay to test for compound auto fluorescence at 460 nm (blue) in HEK293 cell free culture (AID 720681). Summed up: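 Blue fluorescence (Ex 405/Em 460 nm, triamterene-equivalent) was read immediately after pin transfer of compound or DMSO into medium (DMEM, 10% FBS) without cells.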
Test [3] in a line: qHTS assay to test for compound auto fluorescence at 535 nm (green) in HEK293 cell free culture (AID 720682). In short, it runs like this:
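Green-label autofluorescence (485 nm excitation, 535 nm emission) measured on compound added to cell-free culture medium (DMEM, 10% FBS). Output is expressed relative to fluorescein.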

Test [4] is described as follows: qHTS assay to test for compound auto fluorescence at 590 nm (red) in HEK293 cell free culture (AID 720683). Summed up: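 Red-channel autofluorescence of compounds in culture medium (DMEM, 10% FBS), no cells, measured at 540/590 nm. Rose Bengal sodium is the reference fluorophore for equivalence.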
A short description of test [5]: qHTS assay to test for compound auto fluorescence at 590 nm (red) in HepG2 cell free culture (AID 720684). Summed up:
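Cell-free; medium MEM + 10% FBS; compound or DMSO added by pintool; read Ex 540/Em 590 nm; Rose Bengal sodium as red reference fluorophore.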

A short description of test [6]: qHTS assay to test for compound auto fluorescence at 460 nm (blue) in HepG2 cell free culture (AID 720685). Summed up:
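Cell-free plates of MEM plus 10% FBS received 23 nL compound or DMSO vehicle; blue-channel (405/460 nm) intensity scored against triamterene as reference fluorophore.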

A short description of test [7]: qHTS assay to test for compound auto fluorescence at 535 nm (green) in HepG2 cell free culture (AID 720686).
The nature of test [8]: qHTS assay to test for compound auto fluorescence at 460 nm (blue) in HepG2 cells (AID 720687). Summed up: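 Blue-channel autofluorescence (Ex/Em 405/460 nm, triamterene-equivalent) was measured after 1 hr compound exposure at 37 C, 5% CO2. Cells were HepG2, plated overnight at 37 C in MEM plus 10% FBS.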
Test [9] concerns the target Glucocorticoid receptor (Homo sapiens) (UniProt P04150). Kind of test: qHTS assay to identify small molecule agonists of the glucocorticoid receptor (GR) signaling pathway (AID 720691; active = well fitted activation curve with a large enough effect in the signal ratio in the repeat runs, not every such curve was filed as active; the % refers to the signal ratio). Summed up:
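Steps: seed GR-bla HeLa cells, incubate 4 h at 37 C/5% CO2; pin-transfer DMSO-dissolved compounds; incubate 18 h at 37 C; add LiveBLAzer B/G FRET substrate; after 2 h at room temperature, measure fluorescence.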

For test [10] the target is unchanged. The experiment in a line: qHTS assay to identify small molecule antagonists of the glucocorticoid receptor (GR) signaling pathway (AID 720692; active = well fitted inhibition curve with a large enough effect in the signal ratio in the repeat runs, not every such curve was filed as active; the % refers to the signal ratio). Summed up:
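Antagonism was scored as loss of dexamethasone-driven (5 nM final) reporter signal in HeLa cells bearing a glucocorticoid response element–beta-lactamase construct, after 18 h compound exposure at 37 C and 2 h FRET substrate loading.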

A short description of test [11]: qHTS assay to identify small molecule antagonists of the glucocorticoid receptor (GR) signaling pathway - cell viability counter screen (AID 720693). Also: nearly all actives have a fitted effect of over 55% in size.
The nature of test [12]: qHTS assay for identifying genotoxic compounds that show differential cytotoxicity against isogenic chicken DT40 cell lines with known DNA damage response pathways - Rev3 mutant cell line (AID 743014). Also: nearly all actives have a fitted effect of over 55% in size. Also: potency is read from the fitted curve at half-maximal effect.
Test [13] in a line: qHTS assay for identifying genotoxic compounds that show differential cytotoxicity against isogenic chicken DT40 cell lines with known DNA damage response pathways - Rad54/Ku70 mutant cell line (AID 743015). Also: nearly all actives have a fitted effect of over 60% in size. Also: potency is read from the fitted curve at half-maximal effect.
Test [14] in a line: qHTS assay to identify small molecule antagonists of the androgen receptor (AR) signaling pathway using the MDA cell line - cell viability counter screen (AID 743041; also: nearly all actives have a fitted effect of over 45% in size). Summed up:
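Viability read by CellTiter-Fluor fluorescence in the same wells as the antagonist screen, added after 15.5 h of a 16 h, 37C exposure. Human breast carcinoma MDA-kb2 AR-luc cells, compounds co-dosed with agonist R1881.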

The nature of test [15]: qHTS assay for identifying genotoxic compounds that show differential cytotoxicity against isogenic chicken DT40 cell lines with known DNA damage response pathways - wild type cell line (AID 743012). Also: nearly all actives have a fitted effect of over 60% in size. Also: potency is read from the fitted curve at half-maximal effect. Summed up:
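Cytotoxicity in repair-proficient parental chicken DT40 cells serves as the comparator for Rad54/Ku70- and Rev3-deficient lines. Cells were exposed to compounds for 40 h at 37 C/5% CO2, and ATP-based luminescence (CellTiter-Glo) measured viability.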

The nature of test [16]: qHTS assay to identify small molecule antagonists of the androgen receptor (AR) signaling pathway - cell viability counter screen (AID 743033; also: nearly all actives have a fitted effect of over 45% in size).
The target of test [17] is Androgen receptor (Homo sapiens) (UniProt P10275). Kind of test: qHTS assay to identify small molecule antagonists of the androgen receptor (AR) signaling pathway (AID 743035; active = well fitted inhibition curve with a large enough effect in the signal ratio in the repeat runs, not every such curve was filed as active; the % refers to the signal ratio). Summed up:
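Steps: seed AR-UAS-bla GripTite HEK293 cells, incubate 4 h at 37C; pin in test compound, then add agonist R1881; incubate 16 h at 37C; add LiveBLAzer B/G FRET substrate, 2 h at room temperature; read fluorescence.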

Test [18] shares this target. Kind of test: qHTS assay to identify small molecule agonists of the androgen receptor (AR) signaling pathway (AID 743036; active = well fitted activation curve with a large enough effect in the signal ratio in the repeat runs, with a control signal flat, not every such curve was filed as active; the % refers to the signal ratio). Summed up: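 AR-UAS-bla HEK293 cells, plated 4 h before dosing, were treated with compound for 16 h at 37C. beta-Lactamase reporter read after 2 h with LiveBLAzer B/G FRET substrate at room temperature.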
Test [19] has the same target. The experiment in a line: qHTS assay to identify small molecule agonists of the androgen receptor (AR) signaling pathway using the MDA cell line (AID 743040; also: nearly all actives have a fitted effect of over 20% in size). The following applies: MDA-kb2 AR-luc cells, MMTV luciferase, 16 h; at 70.3 µM (top of the series); stronger effect = higher value. Summed up:
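Luciferase agonist assay: 16 h compound exposure at 37C without CO2 in MDA-kb2 AR-luc cells, whose MMTV promoter responds to both AR and GR. Luminescence measured after 30 min room-temperature incubation with ONE-Glo.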

The target is the same in test [20]. The experiment in a line: qHTS assay to identify small molecule antagonists of the androgen receptor (AR) signaling pathway using the MDA cell line (AID 743042; also: nearly all actives have a fitted effect of over 55% in size). Summed up: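 Antagonist mode: compounds plus R1881 agonist added to MDA-kb2 AR-luc cells, incubated 16 h at 37C. Luciferase reporter luminescence quantified, with multiplexed CellTiter-Fluor readout for cell viability.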
% is scaled to controls: 0 for no effect and ±100 for the full control effect.

Glucocorticoid receptor (Homo sapiens), sequence (P04150 whole entry, looked up): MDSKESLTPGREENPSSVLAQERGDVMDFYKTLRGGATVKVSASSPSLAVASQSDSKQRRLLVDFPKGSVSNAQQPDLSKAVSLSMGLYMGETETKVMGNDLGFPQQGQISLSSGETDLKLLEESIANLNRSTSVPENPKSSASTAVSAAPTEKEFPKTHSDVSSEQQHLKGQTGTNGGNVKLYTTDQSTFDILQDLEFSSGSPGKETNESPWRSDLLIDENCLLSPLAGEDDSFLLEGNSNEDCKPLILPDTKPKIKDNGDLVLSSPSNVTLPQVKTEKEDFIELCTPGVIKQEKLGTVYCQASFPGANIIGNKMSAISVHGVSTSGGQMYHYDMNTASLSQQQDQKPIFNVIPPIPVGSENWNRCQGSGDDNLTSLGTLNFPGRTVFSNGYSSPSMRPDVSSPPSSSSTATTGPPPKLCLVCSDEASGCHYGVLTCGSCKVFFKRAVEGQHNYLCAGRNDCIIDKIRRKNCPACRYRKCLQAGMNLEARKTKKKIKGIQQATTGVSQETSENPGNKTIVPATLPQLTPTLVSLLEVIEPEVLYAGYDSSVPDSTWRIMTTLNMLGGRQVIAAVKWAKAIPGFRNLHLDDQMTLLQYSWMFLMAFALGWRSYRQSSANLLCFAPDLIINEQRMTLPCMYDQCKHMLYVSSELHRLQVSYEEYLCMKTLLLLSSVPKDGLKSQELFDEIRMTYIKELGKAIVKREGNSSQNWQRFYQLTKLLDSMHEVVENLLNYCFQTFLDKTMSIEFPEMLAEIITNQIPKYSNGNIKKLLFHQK
Androgen receptor (Homo sapiens), sequence (P10275 whole entry, looked up): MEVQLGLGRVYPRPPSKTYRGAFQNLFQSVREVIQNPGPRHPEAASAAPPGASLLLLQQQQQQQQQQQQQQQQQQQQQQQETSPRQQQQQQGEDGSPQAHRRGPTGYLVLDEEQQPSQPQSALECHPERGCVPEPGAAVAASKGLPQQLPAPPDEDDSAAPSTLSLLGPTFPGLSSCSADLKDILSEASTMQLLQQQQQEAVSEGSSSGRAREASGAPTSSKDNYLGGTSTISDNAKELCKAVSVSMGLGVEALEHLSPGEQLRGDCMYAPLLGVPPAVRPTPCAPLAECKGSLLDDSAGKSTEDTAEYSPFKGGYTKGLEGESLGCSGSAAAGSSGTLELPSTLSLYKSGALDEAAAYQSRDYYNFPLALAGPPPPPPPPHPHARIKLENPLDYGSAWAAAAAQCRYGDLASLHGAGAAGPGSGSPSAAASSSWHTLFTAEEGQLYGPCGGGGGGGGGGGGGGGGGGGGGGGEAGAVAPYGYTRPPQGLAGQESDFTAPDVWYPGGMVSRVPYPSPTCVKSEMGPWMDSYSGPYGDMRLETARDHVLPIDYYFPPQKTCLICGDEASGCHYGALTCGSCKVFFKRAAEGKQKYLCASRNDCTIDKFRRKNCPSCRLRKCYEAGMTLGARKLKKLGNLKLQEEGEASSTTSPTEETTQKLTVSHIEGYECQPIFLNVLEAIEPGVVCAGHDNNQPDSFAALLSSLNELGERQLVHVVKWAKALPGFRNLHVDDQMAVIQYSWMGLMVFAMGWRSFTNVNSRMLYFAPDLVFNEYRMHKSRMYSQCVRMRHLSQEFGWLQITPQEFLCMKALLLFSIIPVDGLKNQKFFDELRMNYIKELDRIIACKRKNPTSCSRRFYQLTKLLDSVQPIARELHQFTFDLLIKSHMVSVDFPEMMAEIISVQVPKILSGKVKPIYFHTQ

With `CC(COCC(C)OC(=O)c1ccccc1)OC(=O)c1ccccc1` (stereo not drawn), the molecule was classed as inactive in test [1], in test [3], in [4], in [5], in [7] and in [9]. In addition, the Potency result in test [2], in [6], in [8], in test [10], in test [11] and in test [12] was “inactive” each time. In addition, the Potency entry in [14] is “inactive”. In addition, in [13], the Potency was 61.1 µM (active).

Turning to `CC(=O)OC(C)(C)C1CC=C(C)CC1` (stereo not drawn), the molecule was classed as inactive in [1], in test [3], in test [4], in test [5] and in test [7]. For the same molecule, the Potency result in test [2], in test [6], in [8], in test [11], in [15] and in test [12] was “inactive” each time. In addition, the Potency entry in [16] and in test [14] was “inactive” in each case. Also, the Potency result in test [13] was “inactive and 54.5 µM (active)”.

Turning to `CCCCCCC(=O)O`, the call in test [1], in test [3], in test [4], in test [5], in test [7] and in test [9] was inactive. Moreover, the Potency entry in test [2], in [6], in test [8], in test [10], in test [11] and in test [12] was “inactive” in each case. The Potency result in test [13] and in test [14] was “inactive” each time.

As for `COC(=O)CCCCC(=O)OC`, the result in test [1], in test [3], in [4], in test [5], in test [7] and in test [9] was inactive. The Potency entry in test [2], in test [6], in [8], in test [10], in test [11] and in [15] was “inactive” each time. Also, the Potency result in [12] and in test [13] was “inactive” in each case.

As for `CC(C=O)Cc1ccc(C(C)(C)C)cc1` (stereo not drawn), the molecule was called inactive in test [1], in test [3], in test [4], in test [5], in [7] and in test [9]. Moreover, the Potency result in test [2], in [6], in test [8], in test [10], in test [11] and in [15] was “inactive” throughout. Further, the Potency result in test [12], in test [13], in [17], in [18] and in test [20] was “inactive” throughout. The activity change in test [19] was -2.03% (inactive) and -1.92% (inactive).

Regarding `NC(=O)c1ncn([C@@H]2O[C@H](CO)[C@@H](O)[C@H]2O)n1`, the molecule was called inactive in test [1], in [3], in test [4], in [5], in test [7] and in [9]. In addition, the Potency result in test [2], in test [6], in [8], in test [10], in test [11] and in [14] was “inactive” throughout. In addition, the Potency was 668 nM (active) and 5.12 µM (active) in test [15]; 750 nM (active) and 1.62 µM (active) in test [12]; 1.68 µM (active) and 4.07 µM (active) in test [13].

Consider `O=C(Cl)c1ccc(C(=O)Cl)cc1`, for which the result in test [1], in test [3], in [4], in [5], in test [7] and in [9] was inactive. Also, the Potency result in [2], in test [6], in [8], in test [10], in [11] and in [12] was “inactive” each time. Further, the Potency entry in test [13], in test [16] and in test [14] was “inactive” each time.

As for `CC(=O)OC[C@H]1O[C@@](COC(C)=O)(O[C@H]2O[C@H](COC(C)=O)[C@@H](OC(C)=O)[C@H](OC(C)=O)[C@H]2OC(C)=O)[C@@H](OC(C)=O)[C@@H]1OC(C)=O`, the molecule was called inactive in test [1], in test [3], in test [4], in test [5], in [7] and in test [9]. In addition, the Potency result in test [2], in [6], in test [8], in [10], in test [11] and in test [15] was “inactive” each time. The Potency entry in test [12] and in test [13] was “inactive” in each case.

As for `COc1ccc(N)c(OC)c1`, the call in test [1], in test [3], in test [4], in test [5], in [7] and in test [9] was inactive. Also, the Potency entry in [2], in test [6], in test [8], in [10], in [11] and in test [15] was “inactive” in each case. Moreover, the Potency entry in [12], in test [13] and in test [14] was “inactive” throughout.
